The panel holds about 79,000 compounds, 15% with a hit somewhere; the sample as a whole holds those more often. Calls of active or inactive are those of the source. No stated cut-off is given here; in the data, active means growth inhibition above about 70%; inactive means the rest.
Tests used:
[1] = NCI Yeast Anticancer Drug Screen. Data for the rad50 strain (AID 155);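 further: 0% = growth of vehicle-only cultures of the same strain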; conditions: S. cerevisiae rad50 strain growth inhibition; at 50.0 µM; stronger effect = higher value
Outline: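 A DNA repair-deficient yeast mutant serves as the test organism; compound-induced growth inhibition is calculated against vehicle-treated cells.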

[2] = NCI Yeast Anticancer Drug Screen. Data for the mec2-1 strain (AID 157); conditions: S. cerevisiae mec2-1 strain, at 50.0 µM, stronger effect = higher value
Outline: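 Each compound was tested on mec2-1 yeast, a strain altered in DNA damage repair or cell cycle control. Growth inhibition is reported relative to vehicle.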

[3] = NCI Yeast Anticancer Drug Screen. Data for the sgs1 mgt1 strain (AID 161);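 further: 0% = growth of cultures given vehicle only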; conditions: S. cerevisiae sgs1 mgt1 strain, at 50.0 µM, stronger effect = higher value
Outline: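 Genetically altered yeast, compound exposure, growth inhibition relative to vehicle.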

[4] = NCI Yeast Anticancer Drug Screen. Data for the cln2 rad14 strain (AID 165);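 further: 0% = growth equal to vehicle treated cultures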; conditions: S. cerevisiae cln2 rad14 strain, at 50.0 µM, stronger effect = higher value
Outline: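 Test compounds were added to cln2 rad14 yeast cultures; inhibition of growth was then determined by comparison with vehicle treatment.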

[5] = NCI Yeast Anticancer Drug Screen. Data for the bub3 strain (AID 167); conditions: S. cerevisiae bub3 mutant strain, at 50.0 µM, stronger effect = higher value
Outline: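 Inhibition values come from growth of compound-treated mutant yeast normalised to vehicle-treated controls.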

[6] = NCI Yeast Anticancer Drug Screen. Data for the mlh1 rad18 strain (AID 175); conditions: S. cerevisiae mlh1 rad18 strain growth inhibition; at 50.0 µM; stronger effect = higher value
Outline: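 Inhibition values reflect reduced growth of mutant yeast versus vehicle-treated controls following compound exposure; the mutations affect DNA damage repair.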

| SMILES | growth inhibition [1] | growth inhibition [2] | growth inhibition [3] | growth inhibition [4] | growth inhibition [5] | growth inhibition [6] |
| --- | --- | --- | --- | --- | --- | --- |
| CCc1ccccc1NC(=S)NC1CCCCC1 | -2.7% (inactive) | -8.85% (inactive) | 0.05% (inactive) | -18.5% (inactive) | 32.2% (inactive) | -5.6% (inactive) |
| N/C(=N/N=C/C1CCCCC1)NO | 0.95% (inactive) | -9.25% (inactive) | -24.1% (inactive) | 3.4% (inactive) | -13.9% (inactive) | 13.6% (inactive) |
| CCOC([O-])=N/C(=N/[n+]1ccc(C)cc1)c1ccccc1 | 8.35% (inactive) | 5.55% (inactive) | -3.45% (inactive) | -16.1% (inactive) | -15.1% (inactive) | -12.5% (inactive) |
| O=[N+]([O-])c1ccc(N=NNc2ccc([N+](=O)[O-])cc2)cc1 | 4.5% (inactive) | -13% (inactive) | -2.05% (inactive) | -38.1% (inactive) | -2.95% (inactive) | 5.4% (inactive) |
| O=C(Nc1ccc(Br)cc1)Oc1ccc(Cl)cc1C(=O)c1ccccc1 | 38% (inactive) | 8.5% (inactive) | 19.1% (inactive) | 29.5% (inactive) | 41.8% (inactive) | 20.5% (inactive) |
| O=C(Nc1cccc(Cl)c1Cl)Oc1cccc2ccccc12 | 21.4% (inactive) | 5.15% (inactive) | 12.4% (inactive) | 8.65% (inactive) | 24.5% (inactive) | 16.4% (inactive) |
| Cc1ccc(C(=O)CCN2CCOCC2)c(C)c1 | 40.1% (inactive) | 5.55% (inactive) | 26.6% (inactive) | -4.65% (inactive) | 29.1% (inactive) | 31% (inactive) |
| CC1CS(=O)(=O)CC(C)S1(=O)=O (stereo not given) | -8.6% (inactive) | -1.55% (inactive) | -5.95% (inactive) | -4.3% (inactive) | 14.7% (inactive) | -7.05% (inactive) |
| C/C(=N\N=C(/C)c1cccc2ccccc12)c1cccc2ccccc12 | -8.9% (inactive) | -0.65% (inactive) | 4.7% (inactive) | -15.9% (inactive) | -17.7% (inactive) | -36.2% (inactive) |
| CCN(CC)CCCNc1nc2ccccc2c2c1ncn2CC(C)C | -51% (inactive) | 5.4% (inactive) | -20.8% (inactive) | 27.1% (inactive) | 13.2% (inactive) | 6.35% (inactive) |
| C[C@H](CCc1nc(C#N)c(N)o1)[C@H]1CC[C@H]2[C@@H]3CCC4C[C@@H](O)CC[C@]4(C)[C@H]3C[C@@H](O)[C@]12C (stereo not given in full) | 87% (active) | 91.6% (active) | 86% (active) | 87.7% (active) | 84% (active) | 46% (inactive) |
| CCc1cccc(C(C)(C)C)c1NC(=S)N/C=C(/C#N)C(N)=O | 8.2% (inactive) | -7.45% (inactive) | 16.9% (inactive) | 13.7% (inactive) | -15.9% (inactive) | 11.8% (inactive) |
| Cn1cc(S(=O)(=O)NC(=O)Nc2ccc(Cl)cc2)c2ccccc21 | -19.4% (inactive) | -9.85% (inactive) | -1.05% (inactive) | 29.7% (inactive) | -20.1% (inactive) | -13.9% (inactive) |
| O=C1OC(=O)C2=C1CCC2 | -5% (inactive) | -14.1% (inactive) | -20.4% (inactive) | 13.3% (inactive) | 3.85% (inactive) | -12.4% (inactive) |
| FC(F)/C=C\c1ccccc1 | 8.85% (inactive) | -4.55% (inactive) | -10.4% (inactive) | -19.8% (inactive) | -16.9% (inactive) | 6.9% (inactive) |
| CN1CCC(Cl)(C(=O)c2ccccc2)CC1 | 26.2% (inactive) | 4.35% (inactive) | 25.6% (inactive) | -9.5% (inactive) | 5% (inactive) | 8.25% (inactive) |
| CCCCCCCCCCCC(=O)N/N=C(\C)c1cccc2ccccc12 | 86.8% (active) | 84.2% (active) | 94% (active) | 59.8% (inactive) | 43.8% (inactive) | 84.2% (active) |
| COc1ccc(SC2=CC(=O)c3ccccc3C2=O)cc1 | 41% (inactive) | 11.2% (inactive) | 34.2% (inactive) | -16.4% (inactive) | -11.6% (inactive) | 30.6% (inactive) |
| c1ccc(CC2COC(c3cccs3)=N2)cc1 (stereo not given) | 26.9% (inactive) | -13.2% (inactive) | 21.6% (inactive) | 18.1% (inactive) | 31.2% (inactive) | 9% (inactive) |
| COC(=O)C(NC(=O)C(=O)NC(C(=O)OC)C(C)(C)S)C(C)(C)S (stereo not given) | 3.85% (inactive) | -9.1% (inactive) | -2.3% (inactive) | -12.7% (inactive) | -5% (inactive) | 4.25% (inactive) |

| SMILES | growth inhibition [1] | growth inhibition [2] | growth inhibition [3] | growth inhibition [4] | growth inhibition [5] | growth inhibition [6] |
| --- | --- | --- | --- | --- | --- | --- |
| CCOC(=O)c1sc(C(=O)OCC)c(O)c1O | 97% (active) | 95.5% (active) | 97.8% (active) | 58.4% (inactive) | 95.7% (active) | 97% (active) |
| COc1ccc(NS(=O)c2ccccc2OC)cc1 (stereo not given) | 2.7% (inactive) | 4.5% (inactive) | 14.3% (inactive) | -18.9% (inactive) | 8.05% (inactive) | 5.5% (inactive) |
| CC(C)CCOC(=O)COc1ccc(Cl)cc1Cl | 6.95% (inactive) | -13.7% (inactive) | 3.55% (inactive) | 19.2% (inactive) | 18.8% (inactive) | -17% (inactive) |
| Cc1ncc(CSCC(=O)O)c(N)n1 | 3.5% (inactive) | -16.1% (inactive) | -5.05% (inactive) | -9.05% (inactive) | -8.7% (inactive) | -8.55% (inactive) |
| CC(C)C(Br)CCC1=CCC(Br)(Br)C1 (stereo not given) | 79.1% (active) | 82.2% (active) | 88.5% (active) | 86.2% (active) | 84.7% (active) | 90.3% (active) |
| O=C1OC(c2ccccc2)(c2ccc(Cl)cc2)CC1/C=C(\c1ccccc1)c1ccc(Cl)cc1 (stereo not given) | -2% (inactive) | 6.65% (inactive) | 6.6% (inactive) | -10.4% (inactive) | -7.4% (inactive) | 3.65% (inactive) |
| CCOC(=O)C(C#N)C1=CC(=O)C(=O)c2ccc(OC)cc21 (stereo not given) | 14% (inactive) | 11.3% (inactive) | -5.5% (inactive) | 27.9% (inactive) | -9.95% (inactive) | 9.1% (inactive) |
| O=C(O)C(O)(C1CCCCC1)C1CCC2CCC3CCCC1C32 (stereo not given) | 5.4% (inactive) | 9.4% (inactive) | 20.1% (inactive) | 12.7% (inactive) | -11.2% (inactive) | 14.8% (inactive) |
| CO/N=C(\C(=O)N(C)n1cnnc1)c1csc(NC(c2ccccc2)(c2ccccc2)c2ccccc2)n1 | 21.7% (inactive) | 13.2% (inactive) | 11.8% (inactive) | 25.1% (inactive) | 18.8% (inactive) | 28% (inactive) |
| Cc1cccc(NC(=S)N(CCC#N)C2CCCCC2)c1 | 1.6% (inactive) | -2.85% (inactive) | 14.8% (inactive) | 7% (inactive) | 18.6% (inactive) | 9.85% (inactive) |
| COc1cc(Br)c2ncccc2c1 | 1.75% (inactive) | -0.6% (inactive) | 3.85% (inactive) | 4.05% (inactive) | 2.2% (inactive) | -14.5% (inactive) |
| Cc1ccccc1NC(=O)C(=O)CC(=O)c1sc(Nc2ccccc2[N+](=O)[O-])nc1C | 8.8% (inactive) | -7.45% (inactive) | -7.4% (inactive) | -10.3% (inactive) | -0.3% (inactive) | -2.9% (inactive) |
| O=C1NC(=O)C(=O)N1 | 25.8% (inactive) | 13.4% (inactive) | 8.65% (inactive) | 16.4% (inactive) | 27.8% (inactive) | -1.8% (inactive) |
| COc1cc(/C=C2/C(=O)N=C(NC(C)=O)N2C)ccc1OC(C)=O | -35.9% (inactive) | -2.55% (inactive) | -14.7% (inactive) | 6.35% (inactive) | 5.55% (inactive) | -37.1% (inactive) |
| CCOC(=O)c1sc(SC)nc1NC(=O)c1ccc([N+](=O)[O-])cc1 | -13.4% (inactive) | -8.55% (inactive) | -53% (inactive) | -1.3% (inactive) | -20.5% (inactive) | -3.85% (inactive) |
| CC(C)CCCC(C)C1CCC2C3C(=O)C=C4CC(OC(=O)CCC(C)C)CCC4(C)C3CCC12C (stereo not given) | -0.05% (inactive) | 11.9% (inactive) | 25.3% (inactive) | 19.8% (inactive) | -0.55% (inactive) | 0.25% (inactive) |
| CCCC(CCC)C(=O)[O-].CCCC(CCC)C(=O)[O-].CCCC(CCC)C(=O)[O-].CCCC(CCC)C(=O)[O-].[Cu+2].[Cu+2] | 1.4% (inactive) | 13.4% (inactive) | -2.8% (inactive) | 19.9% (inactive) | 20% (inactive) | 14.2% (inactive) |
| COC(=O)C1C(COS(C)(=O)=O)ON2CCC(OC)(OC)C12 (stereo not given) | 4.85% (inactive) | 11.1% (inactive) | 17.8% (inactive) | -15.8% (inactive) | 7.3% (inactive) | 43.1% (inactive) |
| COc1cccc(NC(=O)CC(=O)NN2C(=O)/C(=C/c3ccc(N(CCC#N)CCC#N)cc3)N=C2c2cc([N+](=O)[O-])ccc2Cl)c1 | 17.4% (inactive) | -5.05% (inactive) | 16.4% (inactive) | -6.7% (inactive) | 0.3% (inactive) | 14.6% (inactive) |
| COc1cccc2cc(-n3nnc4ccccc43)c(=O)oc12 | -8.6% (inactive) | 18.1% (inactive) | 4.6% (inactive) | 7.6% (inactive) | 25.8% (inactive) | 9.85% (inactive) |

Reference: PubChem BioAssay (NCI)
